Measured values taken from PubChem BioAssay AID485364 (National Center for Advancing Translational Sciences (NCATS), 2010).
About 11,000 (3.1%) of roughly 360,000 compounds were called active. Not shown: some 4% with an inconclusive outcome. What follows is part of a selection rich in actives, with near analogues and random picks from the rest. Values without a mark were called inactive. Calls come from the whole dose curve; as a rule, active = well fitted inhibition curve with a large enough effect; inconclusive = small, poorly fitted or top-dose-only effect; inactive = no such curve, though single readings can be large or run the other way.

What follows are molecules tested against Schistosoma mansoni thioredoxin glutathione reductase (TGR) (UniProt Q962Y6) (assay: qHTS Assay for the Inhibitors of Schistosoma Mansoni Peroxiredoxins). Details: purified TGR, DTNB reduction, TNB absorbance 405 nm; series mostly up to 114 µM; activity change, negative = inhibition: at the top concentration.
Method in brief: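 Kinetic colorimetric format: TGR-catalysed, NADPH-driven DTNB reduction monitored via TNB absorbance. Enzyme dispensed at 20 nM; compound exposure 15 min at room temperature before reaction start.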
% is set by controls: 0 for no effect and ±100 for the full control effect; potency is the fitted concentration of half-maximal effect.
Note: nearly all actives have a fitted effect of over 60% in size.

| SMILES | activity change, negative = inhibition | Potency |
| --- | --- | --- |
| CCOC(=O)C1CCCN(C(=O)c2cccc(S(=O)(=O)N3CCOCC3)c2)C1 (stereo unspecified) | -2.13% |  |
| O=C(CCl)Nc1cccc(CP(=O)(c2ccccc2)c2ccccc2)c1 |  | 11.2 µM (active) |
| Cc1cc(OC(C)C(=O)Nc2sc3c(c2C(N)=O)CCCC3)ccc1Cl (stereo unspecified) | 11.2% |  |
| COc1ccc(NC(=O)CSc2nnc(-c3nnn(-c4ccc(F)cc4)c3C)o2)cc1 | 0.551% |  |
| CC(C)OCCCNC(=O)c1ccc(C2SCC(=O)N2Cc2ccco2)cc1 (stereo unspecified) |  | 25.1 µM (active) |
| Cc1cccc(-n2ncc(Cl)c(Cl)c2=O)c1 |  | 28.2 µM (active) |
| COc1ccc(-c2cc(C(=O)N(C)CC(=O)Nc3ccccc3Cl)c3ccccc3n2)cc1OC | 3.05% |  |
| CCc1nnc(SCc2nc(-c3cccc(C)c3)oc2C)c2cc3sc(C)cc3n12 | 20.7% |  |
| CC1=C(C(=O)Nc2ccc(Cl)cc2)C(c2ccco2)NC(=O)N1 (stereo unspecified) | 3.63% |  |
| CCN(C(=O)CSc1ncn[nH]1)c1cccc2ccccc12 | -5.37% |  |
| COCCNC(=O)c1ccc2c(c1)N=C(C)c1cc(C)ccc1S2 | 6.6% |  |
| CCCOC(=O)c1c(NC(=O)c2cc3nc(-c4ccc(OC)cc4)cc(C(F)(F)F)n3n2)sc2c1CCCC2 | 53.4% |  |
| Cc1cc(C)c2nc(N(CCN(C)C)C(=O)/C=C/c3cccs3)sc2c1 | -18% |  |
| O=C(c1ccc2c(c1)N(Cc1ccccc1)C(=O)c1ccccc1S2(=O)=O)N1CCC(Cc2ccccc2)CC1 | 9.31% |  |
| COc1cccc(N2C(=O)C3CCCN3C2c2ccc(F)cc2)c1 (stereo unspecified) | 0.707% |  |
| Cc1cccc(CC(=O)Nc2cccc(-c3cn4cccnc4n3)c2)c1 | 8.23% |  |
| CCC(c1nnnn1Cc1ccco1)N(Cc1cc2cc(OC)ccc2[nH]c1=O)C1CCCCC1 (stereo unspecified) |  | 12.6 µM (active) |
| COc1ccc(N2C(=O)CC(Sc3n[nH]c(-c4ccc(C)cc4)n3)C2=O)cc1 (stereo unspecified) |  | 0.708 µM (active) |
| CC(C)CCN1CCN(C/C=C/c2ccco2)CC1CCO (stereo unspecified) |  | 25.1 µM (active) |
| CCOC(=O)Nc1sc(C(=O)N(C)C)c(C)c1C(=O)OCC | -17% |  |
| Fc1ccc(N2CCN(Cc3ccc4c(c3)OCO4)CC2)cc1 | 8.45% [at 11.4 µM] |  |
| COc1ccc(COCC(O)CN2CCC(C(N)=O)CC2)cc1 (stereo unspecified) | 8.49% |  |
| CC1CN(C(=O)N2CCC(C(=O)NCc3ccco3)CC2)c2cc(Cl)ccc2O1 (stereo unspecified) | 2.23% |  |

| SMILES | activity change, negative = inhibition | Potency |
| --- | --- | --- |
| COc1ccc(N2CCN(C(=O)c3c(C)oc4nc(C)nc(N5CCCC5)c34)CC2)cc1 | -2.25% |  |
| CCCCn1c(SCC(=O)N2CCCC2=O)nc2cc(S(N)(=O)=O)ccc21 | -10.3% |  |
| Cc1ccc(NC(=O)c2cc(-c3ccc(C)o3)nc3ccccc23)nc1 |  | 11.2 µM (active) |
| O=C(CN1CCN(S(=O)(=O)c2cc(Cl)ccc2Cl)CC1)c1ccc(O)c(O)c1 |  | 17.8 µM (active) |
| CCC1Oc2ccc(Cl)cc2N(CC(=O)O)C1=O (stereo unspecified) | 0.128% |  |
| CCN1CCN(c2ncc3c(n2)CC(c2ccccc2O)CC3=O)CC1 (stereo unspecified) | 3.56% |  |
| CC(=O)N1CCCc2ccc(NS(=O)(=O)c3ccc(F)cc3F)cc21 | -1.51% |  |
| O=C(CSc1nccn1C1CCCC1)Nc1cc(C(F)(F)F)ccc1Cl | 6.6% |  |
| CCOC(=O)c1cccc(NS(=O)(=O)c2cn(C)c(C)n2)c1 | 1.53% |  |
| CC(C)Cn1c(C2CC(=O)N(c3ccccc3Cl)C2)nc2ccccc21 (stereo unspecified) | -1.77% |  |
| COc1ccccc1OCC(=O)O/N=C(\N)c1ccccn1 | 11.4% |  |
| COc1cc(C2C3C(=O)N(c4ccccc4)C(=O)C3ON2c2ccccc2)ccc1O (stereo unspecified) | -32.2% |  |
| C(=N\Nc1ccc2ccccc2n1)/c1ccc2c(c1)OCO2 | 0.889% |  |
| Cc1c(-c2ccccc2)cn2c1-c1ccc(C)n1CC2 |  | 35.5 µM (active) |
| Cc1cc(=O)[nH]c(N/N=C/c2c(C)nn(-c3ccccc3Cl)c2Cl)n1 | -10.1% |  |
| Cc1nn(C(=O)c2ccoc2C)c(N)c1-c1ccccc1 | 0.165% |  |
| CCC(=O)Nc1cccc(-c2nc3cc(C)ccc3o2)c1 | 11% |  |
| CC(C)(C)OC(=O)N1CCC(c2c(C(=O)N3CCN(c4cccc(Cl)c4)CC3)cnn2-c2cccc(Cl)c2)CC1 | 14.1% |  |
| O=C(NCc1ccco1)C1CCCN(S(=O)(=O)c2ccccc2)C1 (stereo unspecified) | 2.53% |  |
| CCc1ccc(S(=O)(=O)n2ccnc2)cc1 | 7.8% |  |
| CC(C)CC(NS(=O)(=O)c1ccc2c(c1)oc(=O)n2C)C(=O)NCc1ccccc1Cl (stereo unspecified) | -2.66% |  |
| Cn1c(=O)c([N+](=O)[O-])c(Oc2ccccc2)c2ccccc21 |  | 2.82 µM (active) |
| CCOC(=O)c1ccc(N2C(=O)CC(Sc3nc(O)c(CC)c(=O)[nH]3)C2=O)cc1 (stereo unspecified) | 0% |  |
